Assay results as given in PubChem BioAssay AID2384 (Southern Research Specialized Biocontainment Screening …, 2010).
About 1,100 (48%) of roughly 2,300 compounds were called active. No rule for the calls is given here. The set was probably picked from earlier hits. This is one part of the list. Entries with a potency or affinity are not part of this list.

test: inhibitors in S. typhi counter-screen strain, dose response, counter-screen for PhoP regulon inhibitor project, fluorescence, 4 h (AID 2384); details: S. typhi GFP reporter counter-screen; series mostly up to 150 µM; inhibition: at the top concentration

| Structure (SMILES) | inhibition |
| --- | --- |
| O=C(Oc1ccc[nH]c1=O)c1cc([N+](=O)[O-])cc([N+](=O)[O-])c1 | 37% (inactive) |
| Cc1ccc(C)c2[nH]c(=O)c(CN(Cc3cccnc3)C(=S)NCc3ccco3)cc12 | -7.36% (inactive) |
| C#CCOCCOCCOCCNc1nc(N2CCN(C(=O)CCCCCCCCCCNC(=O)[C@H](CCCCN)n3cc(C[C@@H](C)CC)nn3)CC2)nc(N2CCN(C(=O)CCCCCCCCCCNC(=O)[C@@H]([C@H](C)O)n3cc(C)nn3)CC2)n1 | 9.45% (inactive) |
| C#CCOCCOCCOCCNc1nc(N2CCN(C(=O)CCCCCCCCCCNC(=O)[C@H](CO)n3cc(CCCSC)nn3)CC2)nc(N2CCN(C(=O)CCCCCCCCCCNC(=O)[C@H](CCCN=C(N)N)n3cc(C[C@@H](C)CC)nn3)CC2)n1 | -11.9% (inactive) |
| C#CCOCCOCCOCCNc1nc(N2CCN(C(=O)CCCCCCCCCCNC(=O)Cn3cc(C[C@@H](C)O)nn3)CC2)nc(N2CCN(C(=O)CCCCCCCCCCNC(=O)[C@H](CCCN=C(N)N)n3cc(C[C@@H](C)CC)nn3)CC2)n1 | 7.83% (inactive) |
| CCN(CC)CCCNC(=O)c1c(O)c2c([nH]c1=O)CCCC2 | 1.16% (inactive) |
| COc1cc(C(=O)Nc2ccc3c(c2)OCCO3)ccc1OC(C)C | 2.98% (inactive) |
| Cc1ccc(S(=O)(=O)N2CCOCC2)cc1NC(=O)CSc1nc(N)cc(=O)[nH]1 | -11% (inactive) |
| C[C@@H](CO)NC(=O)c1ccc2c3n(nc2c1)-c1ccc(Cl)cc1CO3 | -3.51% (inactive) |
| Cc1nc2nc(COc3ccccc3)nn2c(C)c1Cl | 14.8% (inactive) |
| CC(C)C(=O)Nc1ccccc1-c1nc2ccccc2[nH]c1=O | 4.85% (inactive) |
| O=C(/C=C/c1ccccc1)NC(=S)N1CCSCC1 | -4.32% (inactive) |
| CCc1nnc(NS(=O)(=O)c2ccc(NC(=S)NC(=O)/C=C/c3ccc(C(C)C)cc3)cc2)s1 | 39.2% (inactive) |
| O=C(/C=C/c1ccccc1)OCc1cnc(Cl)s1 | -16.4% (inactive) |
| COc1ccccc1-n1c(SCC(=O)O)nnc1-c1ccc(S(=O)(=O)N2CCCCC2)cc1 | 16.1% (inactive) |
| O=C(CCSCc1ccccc1F)NCc1cccs1 | 6.35% (inactive) |
| Nc1cc(N2CCOCC2)c(Cl)cc1[N+](=O)[O-] | -13% (inactive) |
| O=C(NC1CC1)C1CCN(C2CCN(C(=O)Cc3ccc(F)cc3)CC2)CC1 | -14.2% (inactive) |
| COc1cc(C(=O)NC(=S)Nc2cccc3nc(C)ccc23)cc(OC)c1OC | 36.5% (inactive) |
| CCCC(=O)N1CCN(c2ccc(NC(=S)NC(=O)c3cccc(C)c3)cc2)CC1 | -4.38% (inactive) |
| O=C(NNC(=O)c1cccs1)c1ccc2ccccc2c1 | 27.6% (inactive) |
| COC(=O)c1ccc(NC(=S)NNC(=O)c2ccccc2)cc1 | 20.3% (inactive) |
| COc1ccc(-c2noc(CCC(=O)Nc3cccc(C)c3)n2)cc1 | 13.1% (inactive) |
| Cc1ccc(NC(=O)C(=O)NNC(=O)c2cccs2)cc1 | 26.1% [at 2.34 µM] (inactive) |
| CC1(C)CC(=O)C(C(=O)/C=C/NCCc2ccccc2)C(=O)C1 | 20.5% (inactive) |
| Cc1ccc(-c2cc(N)nc(-c3ccccc3)c2)cc1 | 33% (inactive) |

| Structure (SMILES) | inhibition |
| --- | --- |
| O=C1C(SCCO)=C(SCCO)C(=O)c2ccccc21 | 24.9% (inactive) |
| O=C(O)c1ccc(NC2=C(Cl)C(=O)c3ccccc3C2=O)cc1 | -19.2% (inactive) |
| CC(C)C(NS(=O)(=O)c1cccc2nsnc12)C(=O)N1CCn2c1nc1ccccc12 (centres undefined) | 20.8% (inactive) |
| COc1cccc(N2CCN(C(=S)NCc3ccco3)CC2)c1 | -37.1% (inactive) |
| COc1ccc(Nc2nc(-c3ccccc3)nc3ccccc23)cc1S(=O)(=O)N1CCOCC1 | -6.61% (inactive) |
| C=CCn1c(O)c(N=NC(=O)c2cccnc2)c2cc(Br)ccc21 | -3.27% (inactive) |
| COc1cccc(C(=O)CC(=O)C(=O)Nc2cc(OC)c(OC)c(OC)c2)c1 | 11.7% (inactive) |
| Cc1cc(C)cc(N(C(=O)CNC(=O)c2cccs2)C(C(=O)NC2CCCC2)c2cccnc2)c1 (centres undefined) | 16.6% (inactive) |
| CCc1c(C)nc2cc(-c3cc(OC)cc(OC)c3)nn2c1N1CCCC1 | 12.4% (inactive) |
| CCN1CCc2c(C#N)c(NCc3ccccc3)nc(NCCO)c2C1 | 10.4% (inactive) |
| Cc1[nH]nc2c1C(C1CC=CCC1)C(C#N)=C(N)O2 (centres undefined) | -21.3% (inactive) |
| C#CC(=O)N(c1cccc(OC)c1)C(C(=O)NC1CCCC1)c1cccs1 (centres undefined) | -6.44% (inactive) |
| O=C(CCCc1ccccc1)Nc1cccnc1 | 8.17% (inactive) |
| COc1ccc(CCC(=O)NCc2cn3ccccc3n2)cc1 | -5.49% (inactive) |
| S=C(Nc1ccccc1Cl)N(Cc1ccccc1)Cc1ccccn1 | -17% (inactive) |
| COc1ccc(-c2nc3ccc(C(=O)NCC(OC)OC)cc3nc2-c2ccc(OC)cc2)cc1 | -2.98% (inactive) |
| COCCCNC(=O)c1cc(OC)c(OC)c(OC)c1 | -18.1% (inactive) |
| CCOCCCNC(=O)C(c1ccc(OC)cc1)N(Cc1cccs1)C(=O)c1ccccn1 (centres undefined) | -14% (inactive) |
| O=c1c2ccccc2ncn1Cc1ccc(Cl)cc1 | 5.03% (inactive) |
| CCOC(=O)CSc1nnc2c(n1)C1(C)CCC2C1(C)C (centres undefined) | 0.17% (inactive) |
| O=C(O)/C=C/c1cn(-c2ccccc2)nc1-c1cc2ccccc2oc1=O | -6.24% (inactive) |
| Cc1cccc(OCC(=O)NNc2c3ccccc3nc3ccccc23)c1 | 8.34% (inactive) |
| CCC(C)(C)NC(=O)COc1ccc(C(=O)c2ccccc2)cc1 | 3.67% (inactive) |
| Cc1ccc(OCC(=O)N2CCN(S(C)(=O)=O)CC2)cc1 | 13.9% (inactive) |
| CCOc1ccc(NC(=O)CN(C)S(=O)(=O)c2cccs2)cc1 | 14.8% (inactive) |
| COc1ccc(Cl)cc1S(=O)(=O)N1CCN(C(=O)c2ccco2)CC1 | 20.3% (inactive) |

| Structure (SMILES) | inhibition |
| --- | --- |
| CCOC(=O)c1ccc(S(=O)(=O)N2CCN(CCC#N)CC2)cc1 | -7.98% (inactive) |
| CCOC(=O)N1CCN(C(=S)NC(=O)c2ccc(Br)cc2)CC1 | 6.72% (inactive) |
| CCOC(=O)N1CCN(CC(=O)Nc2ccc(F)cc2F)CC1 | 4.71% (inactive) |
| COc1ccc(N(CCCN2C(=O)c3cccc4cccc(c34)C2=O)C(=O)c2cccnc2)cc1 | 7.69% (inactive) |
| C/C(=N\NC(=O)COc1ccccc1[N+](=O)[O-])c1cccs1 | 4.14% (inactive) |
| O=C(Cn1c(=O)oc2cc(S(=O)(=O)N3CCCC3)ccc21)N1CCN(c2ccccc2F)CC1 | -19.8% (inactive) |
| CC1CCCN(C(=O)Cn2c(=O)oc3cc(S(=O)(=O)N4CCCCC4)ccc32)C1 (centres undefined) | -8.49% (inactive) |
| CCN(CC)c1cc(C)c2cc(NC(=O)c3ccccc3F)ccc2n1 | 16.7% (inactive) |
| CCn1cc(C(=O)O)c(=O)c2cc(F)c(N3CCN(C(=S)NC(=O)c4ccccc4F)CC3)cc21 | 7.79% (inactive) |
| N=C1c2ccccc2CN1c1ncccn1 | 24.2% (inactive) |
| COCCCNc1c2c(nc3nnnn13)CCCC2 | -14.2% (inactive) |
| CCN(CC)S(=O)(=O)c1ccc(N2CCOCC2)c(C(=O)O)c1 | 10.2% (inactive) |
| CCN(CC)CCOC(=O)c1cc(Cl)c(N)cc1OC | -7.05% (inactive) |
| COc1ccc(C(CC(=O)O)NC(=O)C2CCCCC2)cc1 (centres undefined) | -13.5% (inactive) |
| COc1ccc(CCNC(=O)Cn2c(=O)n(CC3CCCO3)c(=O)c3ccccc32)cc1OC (centres undefined) | 6.95% (inactive) |
| COc1ccc(OC)c(-c2cc(C(=O)Nc3ccc(F)cc3F)no2)c1 | -17% (inactive) |
| Cc1nc(N2CCOCC2)c2c(C)c(C(=O)Nc3ccccc3C(F)(F)F)sc2n1 | -9.31% (inactive) |
| O=C(Cn1nc(Cl)nc1Cl)c1ccc([N+](=O)[O-])cc1 | 30.1% (inactive) |
| CC1CC(C)CN(S(=O)(=O)c2ccc3c(c2)oc(=O)n3CC(=O)N(C)Cc2ccccc2)C1 (centres undefined) | -12.7% (inactive) |
| Cc1cc(=O)n2nc(N3CCCC(C(=O)NC4CCCCC4C)C3)sc2n1 (centres undefined) | -27.6% (inactive) |
| Cc1nnc(SCC(=O)Nc2cc(S(=O)(=O)N3CCCC3)ccc2Cl)s1 | 7.35% (inactive) |
| CCOc1ccc(S(=O)(=O)N2CCC(C(=O)NCCN3CCOCC3)CC2)cc1C | -8.84% (inactive) |
| CCCCCCCCn1ccc(=N)cc1 | 16.7% (inactive) |
| CCN(CC)CCn1nc(C)nc1-c1ccccc1O | 26.3% (inactive) |
| CCN1c2ccccc2NC2N=C(OC)C(c3ccccc3)C21 (centres undefined) | 10% (inactive) |
| O=C(Nc1ccc(F)cc1)c1ccc2snnc2c1 | -0.59% (inactive) |

| Structure (SMILES) | inhibition |
| --- | --- |
| Clc1ccc(CN2CCN(/N=C/c3ccco3)CC2)cc1 | -9.25% (inactive) |
| C=CCn1c(C)cc(C(=O)CSc2n[nH]c(N)n2)c1C | 17.4% (inactive) |
| COc1ccc(NC(=O)N2CCc3ccccc32)cc1 | 6.46% (inactive) |
| O=C(CCl)NC1CCCc2ccccc21 (centres undefined) | 17% (inactive) |
| Cc1c(-n2cc(C(=O)c3ccccc3O)cc(C#N)c2=O)c(=O)n(-c2ccccc2)n1C | -26% (inactive) |
| Cc1c(NC(=O)OCc2ccccc2)c(=O)n(-c2ccccc2)n1C | 6.31% (inactive) |
| Cc1csc2ncc(C(=O)Nc3ccon3)c(=O)n12 | -27.3% (inactive) |
| O=C(CCn1cccc1)Nc1ccc(OC(F)(F)F)cc1 | 6.96% (inactive) |
| O=C(O)C1CCCCC1C(=O)NCCc1ccncc1 (centres undefined) | -33.6% (inactive) |
| COc1ccc(N(C(=O)c2cccnc2)S(=O)(=O)c2ccc(F)cc2)cc1 | 9.91% (inactive) |
| N/C(=N\OC(=O)C(c1ccccc1)c1ccccc1)c1ccncc1 | 5.38% (inactive) |
| CCOC(=O)C(O)(NC(=O)c1cccnc1)C(F)(F)F (centres undefined) | -35.3% (inactive) |
| O=C(Nc1ccc(S(=O)(=O)N2CCCC2)cc1)c1cccnc1 | -28.6% (inactive) |
| N/C(=N\OC(=O)COc1ccc2ccccc2c1)c1ccccn1 | 23.6% (inactive) |
| O=C(O)c1[nH]c2ccc(Br)cc2c1CCN1C(=O)c2cccc([N+](=O)[O-])c2C1=O | -4.29% (inactive) |
| CCOC(=O)C(NC(C)=O)(OCc1ccc(F)cc1)C(F)(F)F (centres undefined) | -10.7% (inactive) |
| COc1cccc(/C=N/NC(=O)CNC(=O)CCc2ccccc2)c1O | 33.1% (inactive) |
| COc1ccc(C2CC(=O)N3CN(Cc4ccco4)CSC3=C2C#N)cc1 (centres undefined) | 26.7% (inactive) |
| C=CCNC(=O)NC(=O)COC(=O)/C(C#N)=C/c1ccc(OC)cc1 | -18.2% (inactive) |
| N/C(=N\OC(=O)N1CCOCC1)c1ccccc1 | -11.4% (inactive) |
| O=C(Nc1cccc(OCC(=O)N2CCOCC2)c1)c1cccc([N+](=O)[O-])c1 | 6.44% (inactive) |
| CC(C)(C)c1ccc(NC(=O)COc2ccc(-n3ccnc3)cc2)cc1 | 38.1% (inactive) |
| CCC(C)(c1ccc(C(=O)OC)s1)c1ccc(C(=O)OC)s1 | -5.73% (inactive) |
| CCOC(=O)C1CCN(Cc2nc(-c3ccc(OC)c(OC)c3)no2)CC1 | 1.43% (inactive) |
| CC1=C([N+](=O)[O-])C(c2ccccc2)C2=C(N1)c1ccccc1C2=O (centres undefined) | 5.99% (inactive) |
| CCSC1=NCN(CCCC(=O)O)CN1 | 18.6% (inactive) |
